Bioassay records as filed in PubChem.
HT1080NT lethal: kills 2HG-producing HT-1080-NT fibrosarcoma cells | 360,000 compounds, 1.6% hits | AID 686970 | Potency, µM (highest dose often 46.1 µM), for inactives: top-dose activity, negative = less viability, usual class: cytotoxic | HT-1080-NT fibrosarcoma viability, CellTiter-Glo ATP luminescence, 48 h;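 note: NT is the 2HG producing partner of a matched IDH1 knockdown line; potency is the fitted concentration of half-maximal effect; 0% = DMSO-treated cells and -100% = media-only wells without cells; nearly all actives have a fitted effect of over 55% in size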
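Toxicity toward the 2HG-producing NT line was scored as %Activity, normalised to DMSO and no-cell wells, from CellTiter-Glo luminescence after 48 hours' treatment.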
TDP1 cell CPT: DT40-hTDP1 cell growth loss with CPT; chicken DT40 Tdp1-/-;hTDP1 cells + 20 nM CPT, ATP luminescence, 48 h; 420,000 compounds, 12% hits; Potency, µM (titrated, usually from 46.2 µM), without a hit: at the highest dose activity change, negative = growth inhibition, most hits filed as inhibitors; note: potency is the fitted concentration of half-maximal effect; nearly all actives have a fitted effect of over 55% in size
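Cell growth measured by CellTiter-Glo luminescence after a minimum 48 h, 37 C compound exposure with 20 nM CPT in Tdp1-knockout DT40 cells stably expressing hTDP1, seeded 400/well; qHTS titration format.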
HT1080 IDH1KD tx: toxicity to HT-1080 IDH1 knockdown cells (counter line). AID 686971. HT-1080 IDH1 knockdown viability, ATP luminescence, 48 h. 360,000 compounds, 2% hits. Potency, µM (highest dose often 46.1 µM), for the others: at the highest dose activity, negative = toxicity, hits mostly cytotoxic;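 note: potency is the fitted concentration of half-maximal effect; 0% = DMSO wells and -100% = cell-free medium wells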
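CellTiter-Glo luminescence after 48 h compound exposure at 37 degrees C of IDH1-knockdown HT-1080 cells in 5% FBS RPMI. %Activity scaled between DMSO wells and cell-free media wells, with curves fitted and assigned curve classes.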
IL1B secr inh: blocks inflammasome-driven IL-1 beta release; 360,000 compounds, 4.7% hits; activity change, % at 57.5 µM; AID 743279; THP-1 LPS/ATP IL-1B secretion, AlphaLISA, 16 h; active compounds read low; in the data active = activity change below about -50%; inconclusive = mostly about -30% to -49%
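THP-1 cells pretreated 1 hr with compounds (up to 57.5 uM final), then stimulated with LPS (250 ng/mL final) plus ATP (1.25 mM final); secreted IL-1B measured by AlphaLISA after 16 hr, decreased signal indicating inhibition.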
DT40 TDP1 no CPT: qHTS for Inhibitors of human tyrosyl-DNA phosphodiesterase 1 (TDP1): qHTS in cells in absence of CPT; DT40 Tdp1-/- hTDP1 cells, no CPT, ATP luminescence, 48 h; Potency, µM (highest dose often 46.2 µM), without a hit: at the highest dose activity change, negative = growth inhibition, most hits filed as inhibitors; 420,000 compounds, 15% hits; AID 686978, 2013; note: potency is the fitted concentration of half-maximal effect; nearly all actives have a fitted effect of over 55% in size
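A cellular qHTS used chicken DT40 cells lacking endogenous Tdp1 but carrying stably transfected human TDP1. Compounds were applied without camptothecin, and cell growth kinetics were judged by ATP-dependent luminescence after ≥48 hr.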
ELG1 repair inh: blocks ELG1-dependent DNA repair in HEK293T cells; HEK293T ELG1-luciferase reporter, luminescence, 16 h; DNA damage induced by 5-fluorouridine; Potency, µM (doses to about 46.1 µM), without a hit: at the highest dose activity change, negative = inhibition, actives largely listed as inhibitors; 330,000 compounds, 2.3% hits; AID 504467; note: potency is the fitted concentration of half-maximal effect; nearly all actives have a fitted effect of over 55% in size
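DMSO vehicle served as the neutral condition. Each well held 2,000 cells given 5-fluorouridine plus compound; after 16 hr at 37 °C/5% CO2, ONE-Glo was added and luciferase measured 30 min later.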
* = called active by the depositor; ? = inconclusive; . = no result shown. An excerpt weighted towards active compounds, which were near 19% of everything screened. Unless noted, calls come from the whole dose curve; as a rule, active = well fitted curve in the direction sought with a large enough effect; inconclusive = small, poorly fitted or top-dose-only effect, or another doubt; inactive = no such curve, though single readings can be large; an effect the other way counts as inactive or inconclusive. Unless noted, % is set by controls: 0 for no effect and ±100 for the full control effect.

SMILES	HT1080NT lethal	TDP1 cell CPT	HT1080 IDH1KD tx	IL1B secr inh	DT40 TDP1 no CPT	ELG1 repair inh
Cc1nn(-c2ccccc2)c(Cl)c1/C=N/NC(=O)c1cccc(S(=O)(=O)N2CCCC2)c1	2.3%	-27.8%	0.4%	22.0	10.3µM*	13µM*
O=C(CCCN1C(=O)/C(=C\c2ccccc2)SC1=S)Nc1cccc(C(=O)O)c1	-0.1%	2.8%	-3.3%	-1.7	-18.2%	-6.2%
O=C(Nc1cccc(C(=O)NC2CC2)c1)c1ccccc1	11.4%	5.9%	6.8%	-2.1	0.4%	.
Cc1ccc(-c2cc(C(=O)Nc3c(C(=O)c4ccc(C)c(F)c4)oc4ccccc34)no2)cc1	.	-15.8%	.	.	-8.1%	.
COc1cc(OC)c(NC(=O)c2c(C)oc3nc(C)nc(N4CCOCC4)c23)cc1Cl	.	-4.2%	.	.	-15.4%	.
Fc1ccccc1COc1ccc(/C=N/NC(=S)NCc2ccccc2)cc1	-9.3%	11.6µM*	-6.9%	-5.5	13µM*	?
COc1ccc(OC)c(CN2C(=O)CN(S(C)(=O)=O)CC2(C)C(=O)Nc2c(C)cccc2C)c1 (stereo unspecified)	9.1%	7.1%	2.9%	-8.3	-3.5%	.
N#Cc1ccccc1NC(=O)COC(=O)CCc1ccccc1	20.2%	-1.9%	12.2%	19.3	-6.7%	1.0%
O=C(O)c1ccc(N/N=C/c2ccc(-c3ccccc3Cl)o2)cc1	?	1.9%	23.1µM*	-24.4	-6.6%	?
COc1cc(-c2coc3c(C(=O)NCc4ccc(C(F)(F)F)cc4)cccc23)ccc1O	?	14.6µM*	25.9µM*	?	20.6µM*	.
CC(=O)N1CC(=O)N=C1SCC(=O)Nc1nc(-c2ccccc2)c(-c2ccccc2)s1	?	18.4µM*	?	-76.7*	13µM*	-13.0%
Cc1ccc(NC(=O)[C@@H]2O[C@H](CO)[C@H](O)[C@H](O)[C@H]2O)cc1C(F)(F)F	?	-1.7%	1.3%	32.3	-0.7%	.
COc1cc(OC)c(NC(=O)Nc2ccccc2OCc2cc(=O)n3cc(C)ccc3n2)cc1Cl	.	8.2µM*	.	.	9.2µM*	.
O=C(/C=C/c1cn(CC(O)CN2CCCCCC2)c2ccccc12)c1ccccc1 (stereo unspecified)	.	?	.	.	23.1µM*	.
Cc1ccc(S(=O)(=O)N(C)c2ccc(C(=O)NCC(c3ccccc3)N3CCCC3)cc2)cc1 (stereo unspecified)	-0.5%	?	-15.5%	-18.8	20.6µM*	.
CCN(Cc1nc2ccccc2c(=O)[nH]1)C(=O)c1ccc(C)c(NC(=O)c2ccco2)c1	-5.5%	-22.6%	-10.7%	-4.8	?	?
Cc1ccc(C(=O)NCCNC(=O)c2ccccn2)cc1	?	-11.5%	16.5%	-7.8	-17.8%	21.1%
CCOC(=O)c1c(-c2ccccc2)oc2ccc(NS(=O)(=O)c3ccc(C)cc3)cc12	.	2.91µM*	.	.	2.91µM*	.
Clc1nc(NCc2ccco2)c2ccccc2n1	.	?	.	.	7.08µM*	.
C=CCOc1ccc(CN(C)CC(O)COc2cccc3ccccc23)cc1 (stereo unspecified)	?	?	?	-59.2*	?	-9.7%
